# From ChEMBL document CHEMBL4513143, “CO-ADD screening of University of Natural Resources and Life (Austria) compounds”
# Entries with a potency or affinity are not part of this list.
# What was measured:
# [1] = test system: Staphylococcus aureus; details: Concentration 32 ug.mL-1; ASSAY_TEST Inhibition of Bacterial Growth; detection method Absorption (OD600); MEDIA CAMHB; plate type 384well; NBS; CORNING #3640; time 18 hr
# [2] = test system: Escherichia coli; details: Concentration 32 ug.mL-1; ASSAY_TEST Inhibition of Bacterial Growth; detection method Absorption (OD600); MEDIA CAMHB; plate type 384well; NBS; CORNING #3640; time 18 hr
compound,measurement,setting,value
[N-]=[N+]=NC[C@H]1OC(O)[C@@H](O)[C@@H]1O (some centres not stated),Inhibition,[1],29.31%
same,Inhibition,[2],18.39%
